Source: PubChem BioAssay (National Center for Advancing Translational Sciences (NCATS))
Hits are enriched below; roughly 19% of the tested compounds scored in any of these assays.
RORg inh = qHTS for inhibitors of ROR gamma transcriptional activity; Drosophila S2 Gal4-RORgamma UAS-luciferase reporter, 20 h; Potency, µM (top dose mostly 53.6 µM), without a hit: top-dose activity change, negative = inhibition, most hits filed as inhibitors; 310,000 tested, 5.4% active; AID 2551, 2010; also: nearly all actives have a fitted effect of over 60% in size
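Read-out: Photinus luciferase luminescence; inhibitors lower reporter signal. Insect Schneider cells with Gal4-ROR gamma fusion under metallothionein promoter, UAS reporter; 700 uM final copper sulfate induction, 20 hr, ambient temperature.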
Gal4-VP16 FLuc = VP16 counterscreen qHTS for inhibitors of ROR gamma transcriptional activity; Drosophila S2 Gal4-VP16 UAS-luciferase, luminescence, 20 h; Potency, µM (top dose mostly 53.6 µM), without a hit: top-dose activity, negative = inhibition, hits mostly inhibitors; AID 2546, 2010; 310,000 tested, 3.5% active;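 also: Gal4-VP16 expression switched on by copper sulfate through the metallothionein promoter; nearly all actives have a fitted effect of over 50% in size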
DT40 TDP1 CPT = qHTS for Inhibitors of human tyrosyl-DNA phosphodiesterase 1 (TDP1): qHTS in cells in presence of CPT; chicken DT40 Tdp1-/-;hTDP1 cells + 20 nM CPT, ATP luminescence, 48 h; Potency, µM (highest dose often 46.2 µM), inactives show at the top dose activity change, negative = growth inhibition, usual class: inhibitors; 420,000 tested, 12% active; also: nearly all actives have a fitted effect of over 55% in size
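Cell growth measured by CellTiter-Glo luminescence after a minimum 48 h, 37 C compound exposure with 20 nM CPT in Tdp1-knockout DT40 cells stably expressing hTDP1, seeded 400/well; qHTS titration format.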
TDP1 block = qHTS Assay for Inhibitors of Tyrosyl-DNA Phosphodiesterase (TDP1) | AID 485290, 2010 | 350,000 tested, 0.28% active | Tyrosyl-DNA phosphodiesterase 1 (Homo sapiens), Q9NUW8 | recombinant TDP1, AlphaScreen DNA substrate cleavage | Potency, µM (top dose mostly 130 µM), for inactives: at the highest dose activity change, negative = inhibition, usual class: inhibitors; also: nearly all actives have a fitted effect of over 40% in size
Target sequence (Q9NUW8 whole entry, looked up): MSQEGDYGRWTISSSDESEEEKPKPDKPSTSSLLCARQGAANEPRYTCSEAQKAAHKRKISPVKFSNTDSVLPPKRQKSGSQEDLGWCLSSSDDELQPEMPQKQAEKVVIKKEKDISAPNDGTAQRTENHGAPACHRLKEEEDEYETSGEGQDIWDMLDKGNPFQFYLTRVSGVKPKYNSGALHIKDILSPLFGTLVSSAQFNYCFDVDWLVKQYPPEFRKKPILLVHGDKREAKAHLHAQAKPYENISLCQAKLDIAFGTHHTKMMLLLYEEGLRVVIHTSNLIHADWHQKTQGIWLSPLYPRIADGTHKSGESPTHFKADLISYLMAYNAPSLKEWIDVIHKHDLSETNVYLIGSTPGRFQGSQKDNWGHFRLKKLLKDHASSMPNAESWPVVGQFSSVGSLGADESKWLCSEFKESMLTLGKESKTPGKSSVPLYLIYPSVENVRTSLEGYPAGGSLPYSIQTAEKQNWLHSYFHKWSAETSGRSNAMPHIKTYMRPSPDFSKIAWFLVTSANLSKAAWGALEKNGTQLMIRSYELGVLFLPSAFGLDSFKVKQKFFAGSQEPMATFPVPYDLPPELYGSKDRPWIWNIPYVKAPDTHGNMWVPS
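Signal: AlphaScreen proximity between streptavidin donor and anti-FITC acceptor beads on intact substrate. Reaction: Tdp1 1 nM, substrate 15 nM final, 5 min RT after 15 min compound preincubation.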
DT40 TDP1 no CPT = qHTS for Inhibitors of human tyrosyl-DNA phosphodiesterase 1 (TDP1): qHTS in cells in absence of CPT; DT40 Tdp1-/- hTDP1 cells, no CPT, ATP luminescence, 48 h; Potency, µM (series often up to 46.2 µM), inactives show at the top dose activity change, negative = growth inhibition, actives largely listed as inhibitors; 420,000 tested, 15% active; also: nearly all actives have a fitted effect of over 55% in size
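A cellular qHTS used chicken DT40 cells lacking endogenous Tdp1 but carrying stably transfected human TDP1. Compounds were applied without camptothecin, and cell growth kinetics were judged by ATP-dependent luminescence after ≥48 hr.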
* = called active by the depositor; ? = inconclusive; . = not tested or not shown; [ ] = another dose, or the depositor's remark. Calls follow the shape of the dose curve; as a rule, active = well fitted curve in the direction sought with a large enough effect; inconclusive = small, poorly fitted or top-dose-only effect, or another doubt; inactive = no such curve, though single readings can be large; an effect the other way counts as inactive or inconclusive. % is scaled to controls: 0 for no effect and ±100 for the full control effect; potency is read from the fitted curve at half-maximal effect.

SMILES	RORg inh	Gal4-VP16 FLuc	DT40 TDP1 CPT	TDP1 block	DT40 TDP1 no CPT
CCC(C)[C@H]1COCCS(=O)(=O)N1Cc1ccc(Br)cc1 (some centres undefined)	-18%	0%	18µM*	.	16µM*
CC(=O)N1CCN(CC(=O)Nc2cccc(S(=O)(=O)N3CCCCCC3)c2)CC1	-3%	3%	-22%	-1%	-19%
COc1ccc(CN(C)C(=O)C23CC4CC(CC(Cl)(C4)C2)C3)c(OC)c1OC	?	-9%	23µM*	3%	21µM*
COc1ccc(C2C(C#N)=C(N)Oc3cc(O)ccc32)cc1OC (centres undefined)	-20%	0%	?	2%	-25%
CC(=O)N1c2ccc(S(=O)(=O)N3CCC(C(=O)Nc4cccc(Cl)c4)CC3)cc2CC1C (centres undefined)	-31%	11µM*	2.1µM*	0%	2.1µM*
CCN(CC)CCCNC(=O)c1cc2c(=O)n(CC)c3ccccc3c2s1	3%	-9%	?	.	?
Oc1ccccc1-c1cnc2cccnn12	.	.	16µM*	.	?
COc1ccc(-c2cc3cc(OC)c(OC)cc3cn2)cc1	.	.	?	2%	?
Nc1ccc[n+](CC(=O)c2ccc(F)cc2)c1	.	.	14µM*	.	10µM*
Cc1ccccc1CN(C)C(=O)CNC(=O)c1ccc2ccccc2c1	33%	-1%	-9%	.	-18%
O=C(NC(=S)N1CCCCC1)c1cccs1	0.79µM*	1.3µM*	?	0%	15µM*
COc1ccc(-n2c(-c3cccc(C)c3[N+](=O)[O-])n[nH]c2=S)cc1	7.9µM*	-6%	-6%	2%	-6%
Cc1cccc(N2CCN(C(=O)c3cccc(S(=O)(=O)N4CCCCC4)c3)CC2)c1C	.	.	?	1%	?
Cc1cc(/C=C(\C#N)C(=O)Nc2ccccc2)c(C)n1-c1ccc(F)cc1	.	.	-8%	2%	2%
Cn1nnnc1Sc1ncnc2scc(-c3ccc(-c4ccccc4)cc3)c12	.	.	.	-3%	.
COc1ccc(CCN2C(=O)CN(C3CCCCCC3)C(=O)C2c2ccc(C)cc2)cc1OC (centres undefined)	.	.	?	5%	23µM*
O=C(/C=C/c1ccc(N2CCCCC2)c([N+](=O)[O-])c1)c1ccc(S(=O)(=O)N2CCCC2)cc1	1%	-8%	9.2µM*	11%	9.2µM*
COc1cc(C)nc(N2CCCC(C(=O)Nc3cccc(Cl)c3C)C2)n1 (centres undefined)	30%	-12%	23µM*	-10%	?
O=S(=O)(c1ccc(N2CCN(CCO)CC2)nc1)N1CCOCC1	.	.	8%	0%	2%
Cc1nc2scc(-c3ccccc3)c2c(=O)n1N	6%	2%	15%	2%	-17%
Clc1cccc(CN2CCc3c([nH]c4ccccc34)C2)c1	0%[1.91 µM]	-15%	?	.	?
NCc1csc(Nc2ncccn2)n1	.	.	-27%	.	?
CCn1cc(C(=O)O)c(=O)c2cc(F)c(N3CCN(C(=S)NC(=O)c4cc(OC)cc(OC)c4)CC3)cc21	2.5µM*	6.3µM*	?	45µM*	?
COc1ccc(N2CCN(C(=O)c3ccccc3NC(=O)c3ccccc3)CC2)cc1	.	.	-1%	9%	-1%
COc1ccccc1NC(=O)Nc1nc(C(N)C2CCCCC2)cs1 (centres undefined)	.	.	23µM*	.	15µM*
SMILES	RORg inh	Gal4-VP16 FLuc	DT40 TDP1 CPT	TDP1 block	DT40 TDP1 no CPT
N#Cc1cccc2c1-c1ccccc1/C2=N/NC(N)=S	4µM*	5µM*	?	.	18µM*
COc1ccc(C(=O)CCC(=O)Nc2ccccc2C)cc1	.	.	6%	-2%	-3%
COc1cccc(Nc2nc(-c3sc(C)nc3C)cs2)c1	?	-12%	-17%	11%	?
C=CCNC(=O)c1onc(CCl)c1C(=O)OC	-17%	-13%	23µM*	3%	?
COc1ccc(-c2nc3ccccc3c(=O)n2Cc2ccc(CNC(=O)CO)cc2)cc1COc1ccc(NC(C)=O)cc1	.	.	.	79µM*	.
O=C(Nc1ccc(O)cc1)/C(=C\C=C\c1ccccc1)NC(=O)c1ccccc1	20%	6%	?	7%	16µM*
COc1cc(NC(=O)[C@H]2O[C@@H](n3cnc4c(N)ncnc43)[C@H](O)[C@@H]2O)cc(OC)c1OC	.	.	0%	.	20%
COc1ccc(CNC(=O)c2ccc(Cn3nc(C)c([N+](=O)[O-])c3C)o2)cc1	5.6µM*	5µM*	?	11%	23µM*
COc1cc([N+](=O)[O-])cc(/C=N/NC(=O)C(O)(c2ccccc2)c2ccccc2)c1O	0.35µM*	0.89µM*	4.1µM*	.	?
O=C(NCCN1CCOCC1)c1sc2cc(Cl)ccc2c1Cl	30%	10%	-1%	1%	?
Cc1cc(C(=O)NCC(=O)OCC(=O)Nc2ccc(OC(F)F)cc2)ccc1[N+](=O)[O-]	-7%	-10%	3%	-5%	3%
Cc1ccc(Nc2nc(N)nc(CCl)n2)c(C)c1	-42%	?	6.5µM*	.	10µM*
COCCCNC(=O)C(=O)Nc1ccc2c(c1)N(S(=O)(=O)c1cccs1)CCC2	.	.	0.65µM*	0%	0.58µM*
COc1ccc(OC)c(NC(=O)CC2SC(=Nc3ccc(F)cc3)N(CCC3=CCCCC3)C2=O)c1 (centres undefined)	?	?	?	1%	?
Cc1ccc(Nc2nc(Oc3ccc(=O)[nH]n3)nc(N(C)C)n2)cc1	37%	-10%	-3%	5%	?
O=C(Cn1cc(C(F)(F)F)cc(Cl)c1=O)Nc1cccc(S(=O)(=O)N2CCCCC2)c1	.	.	?	1%	-22%
COC(=O)C1C(=O)NC(SC)=C(C#N)C1c1ccccc1F (centres undefined)	?	-2%	-24%	-2%	-3%
C/C(=N\NC(=O)c1c(Cl)c(C)nn1C)c1cccc(NC(=O)c2cccc(F)c2)c1	?	-1%	?	1%	23µM*
CN(C)/C=C1\C(=O)NN=C1c1ccccc1	-42%	4%	12%	-5%	6%
O=C(CN1C(=O)COc2ccc(S(=O)(=O)N3CCCCC3)cc21)NCCc1ccc(Cl)cc1	.	.	?	5%	18µM*
CCC(C)[C@H](N)c1nnc(SCC(=O)c2ccc(Cl)cc2)o1 (some centres undefined)	-30%	4%	4µM*	7%	7.1µM*
O=C(CCCc1nc(-c2ccccc2Cl)no1)NC1CCCC1	8.9µM*	?	2%	1%	?
